Assay results reported in PubChem BioAssay AID1159580 (chemical genetic matrix, 2015).
Where “and” joins values, the source holds several entries; their conditions need not be identical. Equal values may be shown once. Hit rate of the full screen: of about 5,500 compounds, about 2,000 (36%) were called active. Roughly 18% stayed inconclusive and do not appear here. Cut-off read from the data, not from the text of the source: active = normalized growth mostly below about 0.91 (no sharp cut-off); inconclusive = no clear call, values can overlap the other calls; inactive = mostly above about 0.92. Some of the results follow.

Assay: chemical genetic growth profiling, strain panel (AID 1159580);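 note: tested at 20 µM; growth read once vehicle control cultures reached saturation at 30 °C; 1 = growth at the plate median or of vehicle wells; lower values mean less growth of the strain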
Settings: S. cerevisiae deletion strains, growth OD

Measured: normalized growth

COc1cc2c(cc1OC)[C@@H]1C(=O)c3ccc(OC)c(CC=C(C)C)c3O[C@@H]1CO2
inactive: locus YAL013W, strain DEP1, active compounds read low 1.03 | locus YAL021C, strain ccr4, active compounds read low 1.06 | locus YAL026C, strain drs2, active compounds read low 1.04 | locus YAL030W, strain snc1, active compounds read low 1.02 | locus YBL061C, strain skt5, active compounds read low 1.02 | locus YBR009C, strain hhf1, active compounds read low 1.01 | locus YBR021W, strain FUR4, active compounds read low 1.03 | locus YBR023C, strain chs3, active compounds read low 1.02 | locus YBR171W, strain sec66, active compounds read low 1.05 | locus YBR229C, strain ROT2, active compounds read low 1.02 | locus YBR231C, strain swc5, active compounds read low 1.05 | locus YBR279W, strain paf1, active compounds read low 1.01 | locus YCL011C, strain gbp2, active compounds read low 1.02 | locus YCL016C, strain dcc1, active compounds read low 1.02 | locus YCL029C, strain bik1, active compounds read low 1.02 | locus YCL061C, strain MRC1, active compounds read low 0.987 | locus YCL069W, strain vba3, active compounds read low 1.03 | locus YCR088W, strain abp1, active compounds read low 1.02 | locus YDL005C, strain med2, active compounds read low 1.02 | locus YDL035C, strain GPR1, active compounds read low 1.06 | locus YDL040C, strain nat1, active compounds read low 1.02 | locus YDL074C, strain BRE1, active compounds read low 1.05 | locus YDL101C, strain DUN1, active compounds read low 1.01 | locus YDL185W, strain tfp1, active compounds read low 1.02 | locus YDL192W, strain arf1, active compounds read low 1.04 | locus YDR001C, strain nth1, active compounds read low 1.02 | locus YDR069C, strain doa4, active compounds read low 1.03 | locus YDR101C, strain arx1, active compounds read low 1.03 | locus YDR137W, strain rgp1, active compounds read low 0.892 | locus YDR159W, strain sac3, active compounds read low 1.02 | locus YDR162C, strain NBP2, active compounds read low 1.01 | locus YDR195W, strain ref2 1.06 | locus YDR297W, strain sur2, active compounds read low 1.02 | locus YDR318W, strain mcm21, active compounds read low 1.01 | locus YDR334W, strain swr1, active compounds read low 1.02 | locus YDR335W, strain msn5, active compounds read low 1.03 | locus YDR388W, active compounds read low 1.02 | locus YDR392W, strain spt3, active compounds read low 0.813 | locus YDR502C, strain sam2, active compounds read low 1.01 | locus YEL003W, strain gim4, active compounds read low 1.03 | locus YEL037C, strain rad23, active compounds read low 1.01 | locus YEL061C, strain CIN8 (second series), active compounds read low 1.03 | locus YEL061C, strain CIN8, active compounds read low 1.04 | locus YER015W, strain faa2, active compounds read low 1.04 | locus YER016W, strain bim1, active compounds read low 1.03 | locus YER110C, active compounds read low 1 | locus YER111C, strain swi4, active compounds read low 1.02 | locus YER155C, strain BEM2 (second series), active compounds read low 1.03 | locus YER155C, strain BEM2, active compounds read low 0.993 | locus YER167W, strain BCK2, active compounds read low 1.01 | locus YFR010W, strain ubp6, active compounds read low 1.03 | locus YGL078C, strain dbp3, active compounds read low 1.01 | locus YGL086W, strain mad1, active compounds read low 0.999 | locus YGL167C, strain pmr1, active compounds read low 1.03 | locus YGL173C, strain kem1, active compounds read low 1.04 | locus YGL227W, strain vid30, active compounds read low 1.03 | locus YGL240W, strain doc1, active compounds read low 1.03 | locus YGL248W, strain PDE1, active compounds read low 1.02 | locus YGL253W, strain hxk2, active compounds read low 1.04 | locus YGR078C, strain PAC10, active compounds read low 1.05 | locus YGR135W, strain pre9, active compounds read low 1.02 | locus YGR252W, strain gcn5, active compounds read low 0.994 | locus YHR013C, strain ard1, active compounds read low 1.14 | locus YHR027C, strain rpn1, active compounds read low 1.03 | locus YHR030C, strain SLT2, active compounds read low 1.02 and 1.03 | locus YHR079C, strain IRE1 (second series), active compounds read low 0.997 | locus YHR079C, strain IRE1, active compounds read low 1.02 | locus YHR094C, strain hxt1, active compounds read low 1.01 | locus YHR129C, strain ARP1, active compounds read low 1.04 | locus YHR142W, strain chs7, active compounds read low 1.01 | locus YHR200W, strain rpn10, active compounds read low 1.01 | locus YIL066C, strain RNR3, active compounds read low 1.01 | locus YIL073C, strain SPO22, active compounds read low 1.1 | locus YIL125W, strain kgd1, active compounds read low 0.995 | locus YIR030C, strain dcg1, active compounds read low 0.998 | locus YJL092W, strain hpr5, active compounds read low 1.03 | locus YJL095W, strain BCK1 (second series), active compounds read low 1.02 | locus YJL095W, strain BCK1, active compounds read low 1.04 and 1.05 | locus YJL115W, strain asf1, active compounds read low 1.03 | locus YJL129C, strain trk1, active compounds read low 0.953 | locus YJL134W, strain LCB3, active compounds read low 1.02 | locus YJL154C, strain vps35, active compounds read low 1.03 | locus YJL164C, strain tpk1, active compounds read low 1 | locus YJL166W, strain qcr8, active compounds read low 1.03 | locus YJL168C, strain set2, active compounds read low 1 | locus YJL187C, strain SWE1 (second series), active compounds read low 1 | locus YJL187C, strain SWE1, active compounds read low 1.04 | locus YJR066W, strain TOR1, active compounds read low 0.982 | locus YKL009W, strain mrt4, active compounds read low 1.04 | locus YKL068W, active compounds read low 0.999 | locus YKL085W, strain MDH1 (second series), active compounds read low 0.999 | locus YKL085W, strain MDH1, active compounds read low 0.999 | locus YKL160W, strain elf1, active compounds read low 1.02 | locus YKL190W, strain CNB1, active compounds read low 1.04 | locus YKR001C, strain vps1, active compounds read low 0.934 | locus YKR026C, strain gcn3, active compounds read low 1 | locus YKR091W, strain srl3, active compounds read low 1.02 | locus YLL001W, strain dnm1, active compounds read low 1.03 | locus YLL026W, active compounds read low 1.03 | locus YLL041C, strain sdh2, active compounds read low 1.02 | locus YLR027C, strain aat2, active compounds read low 1.02 | locus YLR039C, strain RIC1, active compounds read low 0.846 | locus YLR058C, strain SHM2, active compounds read low 1 | locus YLR102C, strain apc9, active compounds read low 1.01 | locus YLR113W, strain HOG1, active compounds read low 0.988 | locus YLR221C, strain rsa3, active compounds read low 1.01 | locus YLR258W, strain gsy2, active compounds read low 1.03 | locus YLR262C, strain YPT6 (second series), active compounds read low 0.91 | locus YLR268W, strain sec22, active compounds read low 1.05 | locus YLR320W, strain mms22, active compounds read low 1.02 | locus YLR330W, strain CHS5, active compounds read low 1.01 | locus YLR342W, strain FKS1, active compounds read low 1.02 | locus YLR357W, strain rsc2, active compounds read low 1.02 | locus YLR370C, strain arc18, active compounds read low 1.02 | locus YLR371W, strain rom2, active compounds read low 1.04 | locus YLR384C, strain iki3, active compounds read low 1.02 | locus YLR418C, strain cdc73, active compounds read low 1.01 | locus YML016C, strain PPZ1, active compounds read low 1.01 | locus YML032C, strain rad52, active compounds read low 1 | locus YML120C, strain ndi1, active compounds read low 1.01 | locus YML124C, strain tub3, active compounds read low 1.01 | locus YMR058W, strain fet3, active compounds read low 1.03 | locus YMR078C, strain ctf18, active compounds read low 1.01 | locus YMR125W, strain sto1, active compounds read low 1.03 | locus YMR129W, active compounds read low 1.02 | locus YMR205C, strain PFK2, active compounds read low 0.993 | locus YMR223W, strain ubp8, active compounds read low 1.02 | locus YMR231W, strain pep5, active compounds read low 1.02 | locus YMR263W, strain SAP30, active compounds read low 1.03 | locus YMR307W, strain GAS1, active compounds read low 1.08 | locus YNL067W, strain RPL9B, active compounds read low 1.04 | locus YNL071W, strain lat1, active compounds read low 1.01 | locus YNL153C, strain GIM3, active compounds read low 1.04 | locus YNL183C, strain NPR1, active compounds read low 0.974 | locus YNL209W, strain ssb2, active compounds read low 1.03 | locus YNL233W, strain BNI4, active compounds read low 0.984 | locus YNL248C, strain rpa49, active compounds read low 1.05 | locus YNL250W, strain rad50, active compounds read low 0.961 | locus YNL271C, strain bni1, active compounds read low 1.01 | locus YNL298W, strain CLA4, active compounds read low 1.01 | locus YNL307C, strain MCK1, active compounds read low 0.999 | locus YNL322C, strain KRE1 (second series), active compounds read low 1.01 | locus YNL322C, strain KRE1, active compounds read low 1.02 | locus YNR049C, strain mso1, active compounds read low 1.04 | locus YNR052C, strain pop2, active compounds read low 1.03 | locus YOL012C, strain htz1 1.26 | locus YOL147C, strain pex11, active compounds read low 1 | locus YOR001W, strain rrp6, active compounds read low 1.04 | locus YOR061W, strain CKA2, active compounds read low 1.02 | locus YOR069W, strain VPS5, active compounds read low 1.01 | locus YOR070C, strain gyp1, active compounds read low 1.02 | locus YOR080W, strain dia2, active compounds read low 1.04 | locus YOR083W, strain WHI5, active compounds read low 1.02 | locus YOR106W, strain vam3, active compounds read low 1.05 | locus YOR136W, strain idh2, active compounds read low 1.03 | locus YOR144C, strain elg1, active compounds read low 1.01 | locus YOR184W, strain ser1, active compounds read low 1.05 | locus YOR231W, strain MKK1, active compounds read low 1.04 | locus YOR265W, strain rbl2, active compounds read low 1.02 | locus YOR270C, strain vph1, active compounds read low 1.06 | locus YOR290C, strain snf2, active compounds read low 1 | locus YOR316C, strain cot1, active compounds read low 0.992 | locus YPL051W, strain arl3, active compounds read low 1.01 | locus YPL078C, strain atp4, active compounds read low 1.03 | locus YPL106C, strain sse1, active compounds read low 1.1 | locus YPL240C, strain hsp82, active compounds read low 1.02 | locus YPL256C, strain CLN2, active compounds read low 1.03 | locus YPR119W, strain clb2, active compounds read low 1.01 | locus YPR141C, strain kar3, active compounds read low 1 | locus YPR163C, strain tif3, active compounds read low 0.997 | locus YPR167C, strain met16, active compounds read low 1.01 | strain wtn01, active compounds read low 1.01
